{
  "source": "PubChem BioAssay (NCI)",
  "note": "Compounds without any hit were thinned out: in the full panel of roughly 83,000, 20% have a hit.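 The endpoint reported here, percent growth, reads 100 for growth as untreated, 0 for no net growth and -100 for all cells dead.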 Calls of active or inactive are those of the source. Rule for the calls: active = growth percent below 10; inactive = the rest.",
  "data": [
    {"system": "SF-295 CNS", "assay": "NCI-60 one-dose screen, 48 h (100 = growth as untreated, 0 = no growth, -100 = all killed)", "conditions": "10 µM unless noted", "values": [
      {"compound": "C=CCn1c(=O)c2cnc(Nc3ccc(N4CCN(C)CC4)cc3)nc2n1-c1cccc(C(C)(C)O)n1", "growth": "34.8% (inactive)"},
      {"compound": "Clc1ccc2c(NCCNc3nc(N4CCCC4)nc4ccccc34)ccnc2c1", "growth": "-73.1% (active)"},
      {"compound": "Clc1ccc(/C=C/c2cc(N3CCOCC3)c3cc(Cl)c(Cl)cc3n2)cc1", "growth": "95.9% (inactive)"},
      {"compound": "Nc1ncnc2c1ccn2-c1cccc(NC(=O)c2ccc(N3CCOCC3)c(C(F)(F)F)c2)c1", "growth": "28.6% (inactive)"},
      {"compound": "CC12O[C@H](C[C@@H](OC(=O)CCC(=O)O)[C@H]1O)n1c3ccccc3c3c4c(c5c6ccccc6n2c5c31)C(=O)NC4=O", "growth": "13.1% (inactive)"}
    ]},
    {"system": "SF-539 CNS", "assay": "NCI-60 one-dose screen, 48 h (100 = growth as untreated, 0 = no growth, -100 = all killed)", "conditions": "10 µM unless noted", "values": [
      {"compound": "C=CCC(=O)N[C@H](/C=C/C(=O)O)Cc1ccc(-c2cc(Cl)cc(Cl)c2)cc1", "growth": "94.6% (inactive)"},
      {"compound": "CCN1CCN(c2cc(C)nc(N(CCCNc3ccnc4cc(Cl)ccc34)Cc3cccs3)n2)CC1", "growth": "-89.8% (active)"},
      {"compound": "COC(=O)CCCNc1c(-c2c(O)c(O)cc3c(O)c(-c4c(C)cc5c(-c6nc7ccccn7c6NCCCC(=O)OC)c(O)c(O)cc5c4O)c(C)cc23)nc2ccccn12", "growth": "2.01% (active)"},
      {"compound": "Cn1ncc(Cl)c1-c1cc(C(=O)N[C@H](CN)Cc2ccc(F)c(F)c2)oc1Cl", "growth": "-75.1% (active)"},
      {"compound": "O=c1[nH]c(N2CCOCC2)nc2scc(-c3ccccc3)c12", "growth": "94.3% (inactive)"},
      {"compound": "Cc1cc2c(-c3nc4ccccn4c3NC3CCCCC3)c(O)c(O)cc2c(O)c1-c1c(C)cc2c(-c3nc4ccccn4c3NC3CCCCC3)c(O)c(O)cc2c1O", "growth": "16.9% (inactive)"},
      {"compound": "CC(C)C1CCC(C)C(C2(C#N)C(N)=NC(N)=C2C#N)C1=O", "note": "(centres undefined)", "growth": "97.7% (inactive)"},
      {"compound": "Cc1cc(N2CCCC2)nc(N(CCCNc2ccnc3cc(Cl)ccc23)Cc2ccc3c(c2)OCO3)n1", "growth": "-90.5% (active)"},
      {"compound": "[2H]C1([2H])[C@H](C)O[C@H](C)C([2H])([2H])N1c1ccc(NC(=O)c2cccc(-c3ccc(OC(F)(F)F)cc3)c2C)cn1", "growth": "81.6% (inactive)"},
      {"compound": "Cc1cc2c(-c3nc4ccccn4c3NC34CC5CC(CC(C5)C3)C4)c(O)c(O)cc2c(O)c1-c1c(C)cc2c(-c3nc4ccccn4c3NC34CC5CC(CC(C5)C3)C4)c(O)c(O)cc2c1O", "growth": "-1.69% (active)"},
      {"compound": "CC[C@H](Nc1ncnc2nc[nH]c12)c1nc2cccc(F)c2c(=O)n1-c1ccccc1", "growth": "102% (inactive)"},
      {"compound": "COC(=O)C1=C(C(=O)OC)C23C=C(C)C1C2=C(C)C1(CC1)[C@@](C)(O)C3=O", "note": "(some centres undefined)", "growth": "-39.6% (active)"},
      {"compound": "c1ccc2c(c1)CCN(NCCN1CCCC1)C2", "growth": "97.7% (inactive)"},
      {"compound": "Cc1cc(N(CCNc2ccnc3cc(Cl)ccc23)Cc2cccs2)nc(Cl)n1", "growth": "-92.2% (active)"},
      {"compound": "COc1cc(-c2nc(C(=O)Nc3ccc(C)cc3)nn2-c2ccc(F)c(F)c2)cc(OC)c1OC", "growth": "107% (inactive)"},
      {"compound": "O=C(Cn1c(=O)ccn(CCCCCCCCOc2ccc(Br)cc2)c1=O)Nc1ccc(Oc2ccc(Cl)cc2)cc1", "growth": "61.9% (inactive)"},
      {"compound": "Cc1ccc(-c2cc3c(SCC(=O)Nc4cc(C(F)(F)F)ccc4Cl)nccn3n2)cc1", "growth": "53.9% (inactive)"},
      {"compound": "CCCc1cc2cc(-n3nc(C)c4c3CC(C)(C)CC4=O)cc(NC3CCC(O)CC3)c2c(=O)[nH]1", "note": "(centres undefined)", "growth": "37.8% (inactive)"},
      {"compound": "COc1ccc(C(=O)c2cc(OC)c(OC)c(OC)c2)cc1/C=C/C(=O)c1ccc(F)cc1", "growth": "51.8% (inactive)"},
      {"compound": "CC(C)=CCc1cc2c(cc1O)C1=C(C(=O)C3=C(C1=O)S(=O)(=O)CCN3)C(C=C(C)C)O2", "note": "(centres undefined)", "growth": "-100% (active)"},
      {"compound": "CN1CCN(c2nc(NCCNc3ccnc4cc(Cl)ccc34)c3ccccc3n2)CC1", "growth": "-78.4% (active)"},
      {"compound": "COc1ccc(CCCc2c3[n+](cc4c(OC)c(OC)ccc24)CCc2cc4c(cc2-3)OCO4)cc1", "growth": "92.3% (inactive)"},
      {"compound": "N#Cc1cc2[nH]c3ccc(OC(F)(F)F)cc3c2oc1=O", "growth": "90% (inactive)"},
      {"compound": "CCN1CCN(CCCN(C[C@H]2Cc3ccccc3CN2)[C@H]2CCCc3cccnc32)CC1", "growth": "94.2% (inactive)"},
      {"compound": "Clc1ccc2c(NCCCNCc3ccc4c(c3)OCO4)ccnc2c1", "growth": "-86.7% (active)"},
      {"compound": "Cc1cc(N2CCOCC2)nc(N(CCNc2ccnc3cc(Cl)ccc23)Cc2cccs2)n1", "growth": "-65.7% (active)"},
      {"compound": "CCN1CCN(c2cc(C)nc(N(CCCNc3ccnc4cc(Cl)ccc34)Cc3ccc4c(c3)OCO4)n2)CC1", "growth": "-88.6% (active)"},
      {"compound": "COc1cc(-c2cc(-c3ccc(Nc4ccnc5cc(Cl)ccc45)cc3)nc(N3CCOCC3)n2)cc(OC)c1OC", "growth": "32.9% (inactive)"},
      {"compound": "COC(=O)C1CCc2sc3ncnc(Nc4cn[nH]c4C(=O)Nc4ccc(CN5CCN(C)CC5)cc4)c3c21", "note": "(centres undefined)", "growth": "-77.3% (active)"},
      {"compound": "CO/C=C/C(=O)c1cc2cnc3c(=N)cc(NC(=O)C(C)C)c([nH]1)c23", "growth": "-57% (active)"},
      {"compound": "CCN1CCN(c2nc(C)cc(N(CCNc3ccnc4cc(Cl)ccc34)Cc3ccc4c(c3)OCO4)n2)CC1", "growth": "-90.7% (active)"},
      {"compound": "N#CC(C#N)=NO", "growth": "99.8% (inactive)"},
      {"compound": "C=CC(=O)N(C)[C@H]1C[C@H]2OC(C)(C1OC)n1c3ccccc3c3c4c(c5c6ccccc6n2c5c31)C(=O)NC4", "note": "(some centres undefined)", "growth": "-49.1% (active)"},
      {"compound": "Cc1ccc(NC(=O)NC(=O)CSc2nc3ccccc3nc2C)cc1", "growth": "65.5% (inactive)"},
      {"compound": "C=CCn1c(=O)c2cnc(Nc3ccc(N4CCN(C)CC4)cc3)nc2n1-c1cccc(C(C)(C)O)n1", "growth": "-26.3% (active)"},
      {"compound": "Clc1ccc2c(NCCNc3nc(N4CCCC4)nc4ccccc34)ccnc2c1", "growth": "-92.6% (active)"},
      {"compound": "Clc1ccc(/C=C/c2cc(N3CCOCC3)c3cc(Cl)c(Cl)cc3n2)cc1", "growth": "62.3% (inactive)"},
      {"compound": "Nc1ncnc2c1ccn2-c1cccc(NC(=O)c2ccc(N3CCOCC3)c(C(F)(F)F)c2)c1", "growth": "46.9% (inactive)"},
      {"compound": "CC12O[C@H](C[C@@H](OC(=O)CCC(=O)O)[C@H]1O)n1c3ccccc3c3c4c(c5c6ccccc6n2c5c31)C(=O)NC4=O", "growth": "-8.98% (active)"}
    ]}
  ]
}
